Source: PMC7862700, “An all-to-all approach to the identification of sequence-specific readers for epigenetic DNA modifications on cytosine”

Tests used:
Experiment in all cases: DAPPL (digital affinity profiling via proximity ligation, sequencing); 10 mM Tris-HCl pH 7.5, 50 mM NaCl, 1 mM DTT, 4% glycerol, room temperature, 30 min; GST-TFs on glutathione beads, 16-mer random dsDNA library, 0.1% formaldehyde crosslink after washing; high values mean tight binding
FEV = target: T1, FEV (Homo sapiens, UniProt Q99581 1-238); details: protein: recombinant; tags: N-terminal GST; dsDNA, one strand shown
T1 sequence: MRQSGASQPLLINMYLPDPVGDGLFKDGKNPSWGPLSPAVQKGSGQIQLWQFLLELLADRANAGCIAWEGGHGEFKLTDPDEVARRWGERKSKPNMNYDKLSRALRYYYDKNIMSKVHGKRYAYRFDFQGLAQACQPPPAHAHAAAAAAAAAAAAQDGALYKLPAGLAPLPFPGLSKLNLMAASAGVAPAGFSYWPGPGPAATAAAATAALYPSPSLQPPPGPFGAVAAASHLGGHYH
In short: (§1)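 Each value of binding signal is a hexamer's read frequency for a factor divided by the same hexamer's frequency in the tag-only sample. Barcoded, bead-captured GST fusions of human transcription factors made in yeast were pooled with that sample and incubated with 200 nmole of a random double-stranded 16-mer DNA library in Tris/NaCl/DTT/glycerol buffer at room temperature for 30 min. Washing, 0.1% formaldehyde crosslinking, proximity ligation, PCR and Illumina NextSeq500 sequencing followed.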

ETV5 = ETV5 (Homo sapiens, UniProt P41161 1-510); details: protein: recombinant; tags: N-terminal GST; dsDNA, one strand shown
Chain of ETV5 (P41161 whole entry): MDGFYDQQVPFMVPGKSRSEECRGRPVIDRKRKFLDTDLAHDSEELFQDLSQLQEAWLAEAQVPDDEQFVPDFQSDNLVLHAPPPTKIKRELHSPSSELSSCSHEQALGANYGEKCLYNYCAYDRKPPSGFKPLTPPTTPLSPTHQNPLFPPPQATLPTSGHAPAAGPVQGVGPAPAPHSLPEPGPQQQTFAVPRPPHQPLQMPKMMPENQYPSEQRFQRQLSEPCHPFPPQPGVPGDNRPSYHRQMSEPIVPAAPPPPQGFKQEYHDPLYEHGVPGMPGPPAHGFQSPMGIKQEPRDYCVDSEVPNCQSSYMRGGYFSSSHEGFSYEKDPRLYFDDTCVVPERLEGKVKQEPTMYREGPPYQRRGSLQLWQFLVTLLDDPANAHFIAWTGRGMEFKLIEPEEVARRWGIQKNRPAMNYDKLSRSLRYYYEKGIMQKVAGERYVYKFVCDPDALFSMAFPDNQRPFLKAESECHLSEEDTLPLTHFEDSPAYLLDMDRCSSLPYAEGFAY
In short: as §1

HSF1 = HSF1 (Homo sapiens, UniProt Q00613 1-529); details: protein: recombinant; tags: N-terminal GST; chain copies: 3; dsDNA, one strand shown
Chain of HSF1 (Q00613 whole entry): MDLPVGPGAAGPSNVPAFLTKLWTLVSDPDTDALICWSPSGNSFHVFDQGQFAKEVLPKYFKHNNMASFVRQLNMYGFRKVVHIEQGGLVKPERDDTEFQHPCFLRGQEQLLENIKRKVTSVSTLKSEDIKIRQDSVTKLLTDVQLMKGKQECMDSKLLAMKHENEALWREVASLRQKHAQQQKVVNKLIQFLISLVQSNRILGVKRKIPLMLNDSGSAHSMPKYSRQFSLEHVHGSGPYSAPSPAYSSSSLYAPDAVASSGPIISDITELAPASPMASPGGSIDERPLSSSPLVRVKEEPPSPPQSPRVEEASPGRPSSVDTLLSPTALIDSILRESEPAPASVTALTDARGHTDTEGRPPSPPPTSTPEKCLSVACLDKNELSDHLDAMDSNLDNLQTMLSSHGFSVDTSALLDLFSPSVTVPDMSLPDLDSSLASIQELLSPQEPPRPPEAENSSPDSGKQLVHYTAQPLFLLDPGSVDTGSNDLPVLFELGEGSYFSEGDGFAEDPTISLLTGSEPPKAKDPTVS
In short: as §1

SPIC = target: T2, SPIC (Homo sapiens, UniProt Q8N5J4 1-248); details: protein: recombinant; tags: N-terminal GST; dsDNA, one strand shown
T2 sequence: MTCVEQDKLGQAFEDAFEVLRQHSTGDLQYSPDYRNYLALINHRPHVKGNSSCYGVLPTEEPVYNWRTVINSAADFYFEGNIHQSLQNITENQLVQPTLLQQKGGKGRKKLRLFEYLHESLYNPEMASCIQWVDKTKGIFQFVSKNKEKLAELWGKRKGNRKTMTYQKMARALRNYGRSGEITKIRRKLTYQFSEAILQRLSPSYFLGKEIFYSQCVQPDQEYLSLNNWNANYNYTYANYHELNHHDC
In short: as §1

ELF4 = ELF4 (Homo sapiens, UniProt Q99607 1-663); details: protein: recombinant; tags: N-terminal GST; dsDNA, one strand shown
Chain of ELF4 (Q99607 whole entry): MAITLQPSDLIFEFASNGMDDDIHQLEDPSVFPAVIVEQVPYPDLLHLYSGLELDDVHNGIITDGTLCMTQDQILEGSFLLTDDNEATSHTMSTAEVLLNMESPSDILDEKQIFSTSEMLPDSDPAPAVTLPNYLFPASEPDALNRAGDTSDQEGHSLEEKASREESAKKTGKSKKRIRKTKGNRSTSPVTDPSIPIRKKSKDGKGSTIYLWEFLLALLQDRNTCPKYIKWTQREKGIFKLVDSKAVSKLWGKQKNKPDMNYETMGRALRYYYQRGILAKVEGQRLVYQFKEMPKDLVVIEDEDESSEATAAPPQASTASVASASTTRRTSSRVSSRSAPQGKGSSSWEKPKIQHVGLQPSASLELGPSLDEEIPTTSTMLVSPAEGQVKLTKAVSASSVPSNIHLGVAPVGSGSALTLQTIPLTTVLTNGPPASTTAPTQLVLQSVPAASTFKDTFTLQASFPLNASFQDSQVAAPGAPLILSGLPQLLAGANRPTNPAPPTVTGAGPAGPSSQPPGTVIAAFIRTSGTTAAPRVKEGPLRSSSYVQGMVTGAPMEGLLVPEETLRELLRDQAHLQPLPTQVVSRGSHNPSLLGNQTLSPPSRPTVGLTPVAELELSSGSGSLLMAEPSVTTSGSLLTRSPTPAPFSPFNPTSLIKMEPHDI
In short: as §1

ELK4 = target: T3, ELK4 (Homo sapiens, UniProt P28324-2 1-405); details: protein: recombinant; tags: N-terminal GST; dsDNA, one strand shown
T3 sequence: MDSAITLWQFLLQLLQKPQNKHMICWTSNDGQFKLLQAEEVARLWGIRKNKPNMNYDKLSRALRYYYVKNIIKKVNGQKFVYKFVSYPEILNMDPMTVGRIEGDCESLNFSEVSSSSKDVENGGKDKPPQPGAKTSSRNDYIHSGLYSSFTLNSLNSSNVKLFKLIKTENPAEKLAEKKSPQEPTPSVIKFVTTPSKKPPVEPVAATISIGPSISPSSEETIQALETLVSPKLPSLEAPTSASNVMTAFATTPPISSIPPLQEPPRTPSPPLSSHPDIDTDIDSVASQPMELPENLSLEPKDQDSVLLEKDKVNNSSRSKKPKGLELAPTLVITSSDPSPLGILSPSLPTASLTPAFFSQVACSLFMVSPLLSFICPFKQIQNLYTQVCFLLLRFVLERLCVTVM
In short: as §1

ETV2 = target: T4, ETV2 (Homo sapiens, UniProt O00321 1-342); details: protein: recombinant; tags: N-terminal GST; dsDNA, one strand shown
T4 sequence: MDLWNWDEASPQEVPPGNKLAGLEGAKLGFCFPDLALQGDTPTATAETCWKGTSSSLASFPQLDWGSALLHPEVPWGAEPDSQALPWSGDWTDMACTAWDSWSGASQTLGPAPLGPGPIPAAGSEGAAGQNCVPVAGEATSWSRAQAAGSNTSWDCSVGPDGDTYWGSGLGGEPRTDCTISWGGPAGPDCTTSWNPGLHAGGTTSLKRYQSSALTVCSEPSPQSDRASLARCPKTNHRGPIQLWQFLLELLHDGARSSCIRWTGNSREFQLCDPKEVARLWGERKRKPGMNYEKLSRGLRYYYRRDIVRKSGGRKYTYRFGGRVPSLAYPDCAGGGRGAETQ
In short: as §1

ELF3 = target: T5, ELF3 (Homo sapiens, UniProt P78545 1-371); details: protein: recombinant; tags: N-terminal GST; dsDNA, one strand shown
T5 sequence: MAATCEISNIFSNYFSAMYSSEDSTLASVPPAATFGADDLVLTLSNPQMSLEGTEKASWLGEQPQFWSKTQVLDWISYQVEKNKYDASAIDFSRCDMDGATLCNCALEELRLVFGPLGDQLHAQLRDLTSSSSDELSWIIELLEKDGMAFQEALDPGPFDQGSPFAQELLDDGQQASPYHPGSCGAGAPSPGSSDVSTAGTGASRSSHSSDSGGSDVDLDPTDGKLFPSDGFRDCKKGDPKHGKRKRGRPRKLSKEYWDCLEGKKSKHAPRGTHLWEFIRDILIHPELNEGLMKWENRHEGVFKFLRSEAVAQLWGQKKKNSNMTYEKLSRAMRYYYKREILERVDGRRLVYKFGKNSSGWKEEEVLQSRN
In short: as §1

CRX = CRX (Homo sapiens, UniProt O43186 1-299); details: protein: recombinant; tags: N-terminal GST; dsDNA, one strand shown
Chain of CRX (O43186 whole entry): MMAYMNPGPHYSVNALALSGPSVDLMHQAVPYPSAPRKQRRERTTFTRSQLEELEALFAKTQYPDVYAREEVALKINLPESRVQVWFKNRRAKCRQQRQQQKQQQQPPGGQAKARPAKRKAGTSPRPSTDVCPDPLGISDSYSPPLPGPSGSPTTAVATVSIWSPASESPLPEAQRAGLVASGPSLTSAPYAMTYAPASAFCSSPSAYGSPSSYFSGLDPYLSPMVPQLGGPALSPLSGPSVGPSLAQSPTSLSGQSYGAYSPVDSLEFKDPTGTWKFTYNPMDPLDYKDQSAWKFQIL
In short: as §1

ETV1 = ETV1 (Homo sapiens, UniProt P50549 1-477); details: protein: recombinant; tags: N-terminal GST; dsDNA, one strand shown
Chain of ETV1 (P50549 whole entry): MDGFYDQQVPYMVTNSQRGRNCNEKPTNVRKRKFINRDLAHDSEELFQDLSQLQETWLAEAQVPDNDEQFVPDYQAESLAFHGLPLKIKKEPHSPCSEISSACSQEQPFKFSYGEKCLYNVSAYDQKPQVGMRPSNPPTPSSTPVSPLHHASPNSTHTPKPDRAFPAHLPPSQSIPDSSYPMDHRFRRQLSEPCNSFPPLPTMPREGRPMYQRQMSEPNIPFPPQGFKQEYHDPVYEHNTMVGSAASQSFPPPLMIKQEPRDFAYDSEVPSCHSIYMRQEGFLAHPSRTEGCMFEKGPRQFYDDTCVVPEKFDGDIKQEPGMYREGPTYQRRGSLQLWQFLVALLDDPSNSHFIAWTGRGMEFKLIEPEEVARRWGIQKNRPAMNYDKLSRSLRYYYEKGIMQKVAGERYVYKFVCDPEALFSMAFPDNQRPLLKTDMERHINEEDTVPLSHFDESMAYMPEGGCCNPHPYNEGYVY
In short: as §1

ERF = target: T6, ERF (Homo sapiens, UniProt P50548 1-548); details: protein: recombinant; tags: N-terminal GST; dsDNA, one strand shown
T6 sequence: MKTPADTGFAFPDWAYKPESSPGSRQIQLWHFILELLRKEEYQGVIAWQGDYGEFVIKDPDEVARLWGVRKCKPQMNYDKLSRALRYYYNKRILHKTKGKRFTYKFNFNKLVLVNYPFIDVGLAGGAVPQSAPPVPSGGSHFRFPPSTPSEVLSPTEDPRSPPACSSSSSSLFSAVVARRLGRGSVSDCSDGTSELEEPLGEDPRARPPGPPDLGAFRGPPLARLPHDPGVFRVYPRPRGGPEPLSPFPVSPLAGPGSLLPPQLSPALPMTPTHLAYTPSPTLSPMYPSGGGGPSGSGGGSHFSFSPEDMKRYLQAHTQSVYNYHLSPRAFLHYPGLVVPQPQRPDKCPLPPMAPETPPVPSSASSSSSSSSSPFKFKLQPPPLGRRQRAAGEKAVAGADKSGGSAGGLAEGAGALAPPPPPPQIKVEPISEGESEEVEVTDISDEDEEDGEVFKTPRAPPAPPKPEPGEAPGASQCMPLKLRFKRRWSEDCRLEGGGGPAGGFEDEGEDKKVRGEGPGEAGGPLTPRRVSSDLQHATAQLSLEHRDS
In short: as §1

ETV3L = target: T7, ETV3L (Homo sapiens, UniProt Q6ZN32 1-361); details: protein: recombinant; tags: N-terminal GST; dsDNA, one strand shown
T7 sequence: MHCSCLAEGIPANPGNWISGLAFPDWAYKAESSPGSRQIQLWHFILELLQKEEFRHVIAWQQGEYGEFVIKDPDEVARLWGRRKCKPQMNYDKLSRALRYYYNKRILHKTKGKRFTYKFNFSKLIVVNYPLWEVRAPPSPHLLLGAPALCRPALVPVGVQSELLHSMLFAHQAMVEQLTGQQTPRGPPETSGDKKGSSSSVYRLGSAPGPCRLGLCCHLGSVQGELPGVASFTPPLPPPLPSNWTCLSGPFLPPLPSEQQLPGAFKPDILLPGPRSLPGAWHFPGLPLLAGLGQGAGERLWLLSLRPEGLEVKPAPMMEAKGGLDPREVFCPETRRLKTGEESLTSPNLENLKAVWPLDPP
In short: as §1

ETS2 = target: T8, ETS2 (Homo sapiens, UniProt P15036 1-469); details: protein: recombinant; tags: N-terminal GST; dsDNA, one strand shown
T8 sequence: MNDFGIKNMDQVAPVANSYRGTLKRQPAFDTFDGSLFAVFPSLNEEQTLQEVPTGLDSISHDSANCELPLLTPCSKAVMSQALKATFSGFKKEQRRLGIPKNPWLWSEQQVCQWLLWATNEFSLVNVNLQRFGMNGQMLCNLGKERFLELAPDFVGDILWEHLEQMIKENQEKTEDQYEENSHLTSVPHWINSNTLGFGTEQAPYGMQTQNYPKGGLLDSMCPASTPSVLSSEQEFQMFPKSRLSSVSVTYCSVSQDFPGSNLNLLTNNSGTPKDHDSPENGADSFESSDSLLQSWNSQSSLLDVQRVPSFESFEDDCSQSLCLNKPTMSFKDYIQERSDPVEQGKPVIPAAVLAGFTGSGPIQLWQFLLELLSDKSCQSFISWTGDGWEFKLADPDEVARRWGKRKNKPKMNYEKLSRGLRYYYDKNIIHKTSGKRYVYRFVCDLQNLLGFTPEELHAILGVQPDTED
In short: as §1

SPDEF = target: T9, SPDEF (Homo sapiens, UniProt O95238 1-335); details: protein: recombinant; tags: N-terminal GST; dsDNA, one strand shown
T9 sequence: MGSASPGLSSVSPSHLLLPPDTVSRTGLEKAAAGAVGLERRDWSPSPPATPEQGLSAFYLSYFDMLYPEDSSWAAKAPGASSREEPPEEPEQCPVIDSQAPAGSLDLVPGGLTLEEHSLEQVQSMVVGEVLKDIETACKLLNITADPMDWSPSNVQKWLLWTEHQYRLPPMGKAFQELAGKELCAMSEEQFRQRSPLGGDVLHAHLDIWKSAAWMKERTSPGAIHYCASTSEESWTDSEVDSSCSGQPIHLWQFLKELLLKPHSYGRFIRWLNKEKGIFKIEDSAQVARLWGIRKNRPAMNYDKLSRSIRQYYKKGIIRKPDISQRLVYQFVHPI
In short: as §1

ETV7 = target: T10, ETV7 (Homo sapiens, UniProt Q9Y603 1-341); details: protein: recombinant; tags: N-terminal GST; dsDNA, one strand shown
T10 sequence: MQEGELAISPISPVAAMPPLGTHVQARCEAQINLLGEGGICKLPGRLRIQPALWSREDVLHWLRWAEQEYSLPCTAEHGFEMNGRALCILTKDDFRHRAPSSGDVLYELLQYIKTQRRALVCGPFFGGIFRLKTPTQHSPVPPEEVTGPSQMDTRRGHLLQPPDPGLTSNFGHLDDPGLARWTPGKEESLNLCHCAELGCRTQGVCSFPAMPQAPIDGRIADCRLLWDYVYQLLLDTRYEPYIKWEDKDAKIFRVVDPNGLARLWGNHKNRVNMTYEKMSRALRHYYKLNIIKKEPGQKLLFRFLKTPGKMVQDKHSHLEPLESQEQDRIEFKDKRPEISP
In short: as §1

ELF5 = target: T11, ELF5 (Homo sapiens, UniProt Q9UKW6-2 1-255); details: protein: recombinant; tags: N-terminal GST; dsDNA, one strand shown
T11 sequence: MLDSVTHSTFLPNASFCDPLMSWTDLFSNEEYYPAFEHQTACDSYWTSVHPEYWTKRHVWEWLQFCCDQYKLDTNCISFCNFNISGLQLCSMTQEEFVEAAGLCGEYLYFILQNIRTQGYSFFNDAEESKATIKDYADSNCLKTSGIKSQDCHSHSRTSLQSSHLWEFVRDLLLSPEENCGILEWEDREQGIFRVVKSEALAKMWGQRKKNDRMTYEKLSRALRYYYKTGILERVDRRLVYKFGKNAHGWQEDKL
In short: as §1

ETV3 = target: T12, ETV3 (Homo sapiens, UniProt P41162-2 1-143); details: protein: recombinant; tags: N-terminal GST; dsDNA, one strand shown
T12 sequence: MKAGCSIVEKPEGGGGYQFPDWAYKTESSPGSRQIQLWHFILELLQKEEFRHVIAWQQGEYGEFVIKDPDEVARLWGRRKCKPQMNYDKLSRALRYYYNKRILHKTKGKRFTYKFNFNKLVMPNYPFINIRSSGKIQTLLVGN
In short: as §1

ETV6 = ETV6 (Homo sapiens, UniProt P41212 1-452); details: protein: recombinant; tags: N-terminal GST; dsDNA, one strand shown
Chain of ETV6 (P41212 whole entry): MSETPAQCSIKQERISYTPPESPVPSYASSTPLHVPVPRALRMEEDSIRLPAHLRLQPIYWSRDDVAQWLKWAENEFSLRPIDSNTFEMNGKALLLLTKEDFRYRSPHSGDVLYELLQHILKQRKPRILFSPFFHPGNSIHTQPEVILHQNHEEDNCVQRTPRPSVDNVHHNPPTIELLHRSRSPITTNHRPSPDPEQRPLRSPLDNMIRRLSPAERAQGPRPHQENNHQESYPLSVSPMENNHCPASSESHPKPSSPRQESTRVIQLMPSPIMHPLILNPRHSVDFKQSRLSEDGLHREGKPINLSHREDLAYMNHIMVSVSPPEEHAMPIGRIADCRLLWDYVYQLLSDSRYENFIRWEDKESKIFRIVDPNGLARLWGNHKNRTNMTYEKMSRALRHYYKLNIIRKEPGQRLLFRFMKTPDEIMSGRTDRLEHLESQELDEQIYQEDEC
In short: as §1

CTGTTA was tested, and the binding signal (FEV) was 1.25 fold enrichment (6-mer frequency, TF over GST control), the binding signal (ETV5) was 1.2 fold enrichment (6-mer frequency, TF over GST control) and the binding signal (HSF1) was 1.16 fold enrichment (6-mer frequency, TF over GST control). The binding signal (SPIC) was 1.28 fold enrichment (6-mer frequency, TF over GST control), the binding signal (ELF4) was 1.37 fold enrichment (6-mer frequency, TF over GST control) and the binding signal (ELK4) was 1.4 fold enrichment (6-mer frequency, TF over GST control). For the same sequence, the binding signal (ETV2) was 1.35 fold enrichment (6-mer frequency, TF over GST control), the binding signal (ELF3) was 1.32 fold enrichment (6-mer frequency, TF over GST control) and the binding signal (CRX) was 1.16 fold enrichment (6-mer frequency, TF over GST control). For the same sequence, the binding signal (ETV1) was 1.23 fold enrichment (6-mer frequency, TF over GST control), the binding signal (ERF) was 1.28 fold enrichment (6-mer frequency, TF over GST control) and the binding signal (ETV3L) was 1.23 fold enrichment (6-mer frequency, TF over GST control). For the same sequence, the binding signal (ETS2) was 1.26 fold enrichment (6-mer frequency, TF over GST control), the binding signal (SPDEF) was 1.32 fold enrichment (6-mer frequency, TF over GST control) and the binding signal (ETV7) was 1.12 fold enrichment (6-mer frequency, TF over GST control). For the same sequence, the binding signal (ELF5) was 1.37 fold enrichment (6-mer frequency, TF over GST control), the binding signal (ETV3) was 1.31 fold enrichment (6-mer frequency, TF over GST control) and the binding signal (ETV6) was 1.26 fold enrichment (6-mer frequency, TF over GST control).
